Measured values taken from PubChem BioAssay (Tox21).
A number with no mark means an inactive call. Results filed as inconclusive are left out. Where a call stands in place of a potency, no number is given. The source made the active and inactive calls. Unless noted, calls come from the whole dose curve.

Columns and labels:
[1] = qHTS assay to identify small molecule agonists of the sonic hedgehog signaling (Shh) pathway (AID 1259368);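 note: NIH/3T3-derived 3T3Gli1-Luc cells carrying a stable Gli1-driven firefly luciferase reporter; series mostly up to about 92 µM; nearly all actives have a fitted effect of over 15% in size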
In short: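 A Gli1 transcriptional response element controlled firefly luciferase in 3T3Gli1-Luc cells. Compounds and a positive control were added 4 hr after plating, and cells were incubated a further 24 hr at 37 C before luminescence detection.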

[2] = qHTS assay to identify small molecule antagonists of the sonic hedgehog signaling (Shh) pathway (AID 1259369); note: nearly all actives have a fitted effect of over 45% in size; note: potency is the fitted concentration of half-maximal effect
In short: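 For antagonist detection, the reporter line received test compounds together with conditioned medium, incubated 24hr at 37 C, 5% CO2, then luminescence was recorded following 30min room-temperature luciferase reagent incubation.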

[3] = qHTS assay to identify small molecule antagonists of the estrogen receptor beta (ER-beta) signaling pathway - cell viability counter screen (AID 1259382; active = well fitted curve in the direction sought with a large enough effect in the repeat runs; an effect the other way counts as inactive or inconclusive;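 note: HEK293T cells carrying ER-beta-UAS-bla reporter stimulated with estradiol; series mostly up to about 92 µM; nearly all actives have a fitted effect of over 55% in size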)
In short: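 In this multiplexed counter screen, cells were seeded at 2,000 per well in medium with 2% charcoal-stripped FBS and incubated 6 hr before compound and 1nM final E2 were added. Sixteen hours later, ATP-based luminescence reported viability.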

[4] = qHTS assay to identify small molecule agonists of the estrogen receptor alpha (ER-alpha) signaling pathway in the presence of an antagonist - cell viability counter screen (AID 1259386; active = well fitted curve in the direction sought with a large enough effect in the repeat runs; an effect the other way counts as inactive or inconclusive;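 note: series mostly up to about 92 µM; cells exposed to compounds for 22 h at 37 °C before the viability read; nearly all actives have a fitted effect of over 30% in size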)
In short: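 Viability counter screen using VM7Luc4E2 (full-length ER-alpha, four ERE-luciferase). The cells were treated with compounds alongside ICI-182,780 10.0nM for 22hr, and live-cell protease fluorescence was quantified with CellTiter-Fluor.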

[5] = target: Progesterone receptor (Homo sapiens) (UniProt P06401); assay: qHTS assay to identify small molecule agonists of the progesterone receptor (PR) signaling pathway (AID 1346784); note: nearly all actives have a fitted effect of over 30% in size
In short: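 Agonist qHTS: compounds pinned onto 3,000 PR-UAS-bla HEK 293T cells per well in charcoal-stripped serum medium, 16hr at 37C, then beta-lactamase activity measured by LiveBLAzer FRET fluorescence after 2 hours at room temperature.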

[6] = target: Progesterone receptor (Homo sapiens) (UniProt P06401); assay: qHTS assay to identify small molecule antagonists of the progesterone receptor (PR) signaling pathway (AID 1346795; active = well fitted inhibition curve with a large enough effect in the signal ratio in the repeat runs, not every such curve was filed as active; the % refers to the signal ratio)
In short: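 Antagonist mode with agonist R5020 at 1 nM final and 16 hr incubation at 37C. Reporter was beta-lactamase driven by UAS in HEK293T (PR-UAS-bla), 2% charcoal-stripped serum; signal from LiveBLAzer FRET substrate, 2 hr at room temperature.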

[7] = qHTS assay to identify small molecule agonists of the progesterone receptor (PR) signaling pathway - cell viability counter screen (AID 1346799); note: nearly all actives have a fitted effect of over 45% in size
In short: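 Cytotoxicity measured by CellTiter-Glo luminescence (30 min, RT) in the same wells as the PR beta-lactamase agonist read. Those HEK293T cells had 16 h compound treatment at 37 C in 2% charcoal-stripped FBS medium.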

[8] = qHTS assay to identify small molecule antagonists of the TGF-beta/Smad signaling pathway - cell viability counter screen (AID 1346824; active = well fitted curve in the direction sought with a large enough effect in the repeat runs; an effect the other way counts as inactive or inconclusive; note: nearly all actives have a fitted effect of over 50% in size)
In short: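 SBE-bla HEK 293T cells were plated overnight at 37 C, then given compounds in DMSO plus TGF-beta1 (added as 0.25 ng/mL solution) for 5 hr. After the bla read, CellTiter-Glo was added to the same wells and luminescence read after 30 min at room temperature.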

[9] = qHTS assay to identify small molecule agonists of the TGF-beta/Smad signaling pathway - cell viability counter screen (AID 1346829; active = well fitted curve in the direction sought with a large enough effect in the repeat runs; an effect the other way counts as inactive or inconclusive; note: top concentration of the series differs between compounds; nearly all actives have a fitted effect of over 45% in size)
In short: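 Cytotoxicity counter screen: CellTiter-Glo luminescence (30 min, room temperature) measured in the SBE-bla HEK 293T reporter wells after 5 hr compound treatment at 37 C and the 2 hr substrate step.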

[10] = qHTS assay to identify small molecule agonists of the TGF-beta/Smad signaling pathway (AID 1346859; active = well fitted activation curve with a large enough effect in the signal ratio in the repeat runs, not every such curve was filed as active; the % refers to the signal ratio; note: series mostly up to about 77 µM)
In short: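 Fluorescence (ex 405 nm; em 460 and 530 nm) was read 2 h after LiveBLAzer FRET substrate at RT. The preceding compound treatment of overnight-plated SBE-bla HEK293T cells lasted 5 h at 37 C.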

[11] = qHTS assay to identify small molecule agonists of the androgen receptor (AR) signaling pathway in the presence of an antagonist - cell viability counter screen (AID 1259379; active = well fitted curve in the direction sought with a large enough effect in the repeat runs; an effect the other way counts as inactive or inconclusive;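 note: MDA-kb2 human breast cancer cells carrying an MMTV luciferase reporter; series mostly up to about 92 µM; nearly all actives have a fitted effect of over 25% in size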)
In short: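 Seed MDA-kb2 at 3,000 cells/well; incubate 5 hr, 37C, 0% CO2. Add nilutamide to 3.0uM final, then pin compounds at 15 concentrations. Incubate 16 hr. Add CellTiter-Fluor at 15 hr, read fluorescence after 1 hr.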

[12] = target: Estrogen receptor (Homo sapiens) (UniProt P03372); assay: qHTS assay to identify small molecule agonists of the estrogen receptor alpha (ER-alpha) signaling pathway in the presence of an antagonist (AID 1259383); note: top concentration of the series differs between compounds; nearly all actives have a fitted effect of over 15% in size
In short: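 Stably transfected VM7Luc4E2 reporter cells, kept 5 days in charcoal-stripped serum, received ICI-182,780 at 10.0nM final before compound addition. Following 22hr incubation at 37C and 5% CO2, luciferase signal was read by luminescence.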

[13] = qHTS assay to identify small molecule agonists or antagonists of the thyroid stimulating hormone receptor (TSHR) signaling pathway - wild type cell line counter screen (AID 1259384)
In short: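 Wild-type HEK293 cells were plated 18 h at 37 C/5% CO2, pin-dosed with compound plus Ro20-1724 medium, held 30 min at room temperature, then given cAMP-d2 and anti-cAMP-cryptate; fluorescence was read after 1 h. Fifteen concentrations, triplicate.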

[14] = target: Thyrotropin receptor (Homo sapiens) (UniProt P16473); assay: qHTS assay to identify small molecule antagonists of the thyroid stimulating hormone receptor (TSHR) signaling pathway (AID 1259385); note: nearly all actives have a fitted effect of over 20% in size
In short: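 TSHR-HEK293 cells were plated and held 18 h at 37C/5% CO2, then given compound plus Ro20-1724 and stimulated with TSH at 1.5 ng/mL final. After 30 min at room temperature, cAMP was detected with cAMP-d2/anti-cAMP-cryptate (1 h) by fluorescence.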

[15] = qHTS assay to identify small molecule antagonists of the progesterone receptor (PR) signaling pathway - cell viability counter screen (AID 1346798; active = well fitted curve in the direction sought with a large enough effect in the repeat runs; an effect the other way counts as inactive or inconclusive; note: series mostly up to about 92 µM; nearly all actives have a fitted effect of over 50% in size)
In short: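 Cytotoxicity read as CellTiter-Glo luminescence (30 min, room temperature) in the same wells as the beta-lactamase readout. HEK293T PR-UAS-bla cells in charcoal-stripped 2% FBS received compound and R5020, then 16 h at 37C, 5% CO2.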

[16] = qHTS assay to identify small molecule agonists of the estrogen receptor beta (ER-beta) signaling pathway - cell viability counter screen (AID 1259380; active = well fitted curve in the direction sought with a large enough effect in the repeat runs; an effect the other way counts as inactive or inconclusive; note: nearly all actives have a fitted effect of over 30% in size)
In short: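 CellTiter-Glo read, 30 min RT, same wells as bla assay; cells ER-beta-UAS-bla HEK293T; 16 hr compound, 37C; medium 2% charcoal-stripped FBS.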

[17] = target: Thyrotropin-releasing hormone receptor (Homo sapiens) (UniProt P34981); assay: qHTS assay to identify small molecule antagonists of the thyrotropin-releasing hormone receptor (TRHR) signaling pathway (AID 1346877; active = well fitted inhibition curve with a large enough effect in the repeat runs, not every such curve was filed as active; note: series mostly up to about 51 µM)
In short: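 Following an 18 h incubation at 37 °C and a 2 h calcium dye load, TRHR-HEK293 cells were exposed to compound (5 min, room temperature) and challenged with TRH, 1 nM final.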

Sequence of Progesterone receptor (Homo sapiens) (P06401 whole entry, looked up): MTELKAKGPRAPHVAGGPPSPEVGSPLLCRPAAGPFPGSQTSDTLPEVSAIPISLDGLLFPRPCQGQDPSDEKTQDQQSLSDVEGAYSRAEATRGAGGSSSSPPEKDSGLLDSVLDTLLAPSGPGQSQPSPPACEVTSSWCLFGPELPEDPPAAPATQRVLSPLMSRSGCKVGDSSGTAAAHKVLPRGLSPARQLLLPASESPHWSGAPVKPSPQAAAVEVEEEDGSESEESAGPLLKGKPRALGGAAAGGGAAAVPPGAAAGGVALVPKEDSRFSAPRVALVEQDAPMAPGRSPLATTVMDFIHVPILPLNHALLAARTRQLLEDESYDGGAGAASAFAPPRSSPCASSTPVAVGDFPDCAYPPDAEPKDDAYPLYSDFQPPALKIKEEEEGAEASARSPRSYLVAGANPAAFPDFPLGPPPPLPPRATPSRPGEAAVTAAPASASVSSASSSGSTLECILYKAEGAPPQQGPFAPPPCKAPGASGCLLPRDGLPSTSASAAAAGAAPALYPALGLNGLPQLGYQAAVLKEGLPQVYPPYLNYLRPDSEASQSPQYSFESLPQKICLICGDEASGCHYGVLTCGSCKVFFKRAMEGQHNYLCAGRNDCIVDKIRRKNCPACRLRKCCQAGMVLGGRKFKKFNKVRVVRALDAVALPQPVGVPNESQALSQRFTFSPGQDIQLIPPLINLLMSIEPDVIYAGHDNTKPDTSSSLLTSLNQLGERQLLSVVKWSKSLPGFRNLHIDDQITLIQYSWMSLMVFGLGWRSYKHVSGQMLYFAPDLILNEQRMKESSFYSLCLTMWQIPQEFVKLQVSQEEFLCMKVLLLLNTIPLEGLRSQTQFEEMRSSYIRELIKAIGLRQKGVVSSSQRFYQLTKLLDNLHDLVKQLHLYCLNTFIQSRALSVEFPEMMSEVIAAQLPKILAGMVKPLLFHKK
Sequence of Thyrotropin receptor (Homo sapiens) (P16473 whole entry, looked up): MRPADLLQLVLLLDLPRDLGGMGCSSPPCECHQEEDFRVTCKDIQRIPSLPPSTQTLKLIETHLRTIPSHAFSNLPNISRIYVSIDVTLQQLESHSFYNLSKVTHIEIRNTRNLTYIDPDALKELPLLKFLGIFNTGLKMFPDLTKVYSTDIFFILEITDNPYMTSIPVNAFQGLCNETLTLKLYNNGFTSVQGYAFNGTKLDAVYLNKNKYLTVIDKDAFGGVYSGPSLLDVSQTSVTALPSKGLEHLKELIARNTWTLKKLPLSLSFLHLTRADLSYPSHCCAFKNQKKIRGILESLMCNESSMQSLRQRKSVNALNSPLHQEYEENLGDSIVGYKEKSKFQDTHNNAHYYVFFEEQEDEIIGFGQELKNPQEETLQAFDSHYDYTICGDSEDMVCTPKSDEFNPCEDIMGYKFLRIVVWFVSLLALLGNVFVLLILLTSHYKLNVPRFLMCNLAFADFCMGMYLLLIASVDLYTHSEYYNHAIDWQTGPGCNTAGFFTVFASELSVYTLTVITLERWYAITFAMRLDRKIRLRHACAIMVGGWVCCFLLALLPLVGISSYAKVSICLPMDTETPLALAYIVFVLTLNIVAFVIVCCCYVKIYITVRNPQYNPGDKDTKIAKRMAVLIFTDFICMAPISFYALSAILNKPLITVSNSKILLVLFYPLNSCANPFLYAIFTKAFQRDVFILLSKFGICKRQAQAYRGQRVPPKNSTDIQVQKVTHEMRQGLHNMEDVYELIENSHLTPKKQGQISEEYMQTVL
Sequence of Estrogen receptor (Homo sapiens) (P03372 whole entry, looked up): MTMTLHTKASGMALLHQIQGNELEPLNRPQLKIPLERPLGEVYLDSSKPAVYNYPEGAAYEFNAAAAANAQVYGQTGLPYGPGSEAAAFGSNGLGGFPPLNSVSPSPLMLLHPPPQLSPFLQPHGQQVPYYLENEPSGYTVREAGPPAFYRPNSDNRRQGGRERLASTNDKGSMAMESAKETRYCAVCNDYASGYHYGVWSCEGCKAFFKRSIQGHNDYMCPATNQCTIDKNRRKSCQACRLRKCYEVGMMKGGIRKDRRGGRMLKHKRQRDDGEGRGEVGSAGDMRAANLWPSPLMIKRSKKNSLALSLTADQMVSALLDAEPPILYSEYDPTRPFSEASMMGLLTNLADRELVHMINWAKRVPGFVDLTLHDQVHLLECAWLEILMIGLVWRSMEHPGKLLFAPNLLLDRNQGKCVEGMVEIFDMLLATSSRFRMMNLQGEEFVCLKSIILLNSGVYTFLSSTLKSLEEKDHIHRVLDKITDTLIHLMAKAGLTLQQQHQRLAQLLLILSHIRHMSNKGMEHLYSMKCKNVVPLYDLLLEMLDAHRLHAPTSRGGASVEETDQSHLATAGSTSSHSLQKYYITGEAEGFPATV
Sequence of Thyrotropin-releasing hormone receptor (Homo sapiens) (P34981 whole entry, looked up): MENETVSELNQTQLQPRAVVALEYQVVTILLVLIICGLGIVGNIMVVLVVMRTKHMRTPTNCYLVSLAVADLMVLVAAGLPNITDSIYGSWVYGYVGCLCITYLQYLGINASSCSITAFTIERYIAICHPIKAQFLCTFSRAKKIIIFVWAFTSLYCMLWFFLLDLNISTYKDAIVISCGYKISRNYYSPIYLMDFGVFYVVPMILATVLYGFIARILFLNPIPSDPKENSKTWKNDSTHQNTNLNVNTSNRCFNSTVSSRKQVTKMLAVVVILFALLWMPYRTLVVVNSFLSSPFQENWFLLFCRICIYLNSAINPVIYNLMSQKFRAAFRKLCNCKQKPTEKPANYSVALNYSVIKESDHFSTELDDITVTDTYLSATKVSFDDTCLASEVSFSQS

| SMILES | Potency [1] | Potency [2] | outcome [3] | Potency [4] | Potency [5] | Potency [6] | Potency [7] | outcome [8] | outcome [9] | outcome [10] | Potency [11] | Potency [12] | outcome [13] | Potency [14] | Potency [15] | Potency [16] | outcome [17] |
| --- | --- | --- | --- | --- | --- | --- | --- | --- | --- | --- | --- | --- | --- | --- | --- | --- | --- |
| CCN(CC)C(=O)N(CC)CC | inactive | inactive | inactive | inactive | inactive | inactive | inactive | inactive | inactive | inactive | – | – | – | – | – | – | – |
| CN(CCCN1c2ccccc2CCc2ccccc21)CC(=O)c1ccc(Cl)cc1 | inactive | 26.6 µM (active) | – | – | – | – | inactive | inactive | inactive | inactive | inactive | inactive | inactive | inactive | inactive | – | – |
| CN1C(=O)CC(c2ccccc2)C1=O (stereo not given) | inactive | inactive | inactive | inactive | inactive | inactive | inactive | inactive | – | inactive | inactive | – | inactive | inactive | inactive | – | – |
| CCCN(CCC)C(=O)C(CCC(=O)O)NC(=O)c1ccccc1 (stereo not given) | inactive | inactive | inactive | inactive | inactive | inactive | inactive | inactive | inactive | inactive | – | – | – | – | inactive | inactive | – |
| CCCNC(C)C(=O)Nc1c(C)csc1C(=O)OC (stereo not given) | inactive | inactive | inactive | inactive | inactive | inactive | inactive | inactive | inactive | inactive | inactive | inactive | inactive | inactive | inactive | – | – |
| O=C1CCCCC1C1CCCCC1 (stereo not given) | inactive | inactive | inactive | inactive | inactive | inactive | inactive | inactive | inactive | inactive | inactive | inactive | – | inactive | inactive | inactive | – |
| O=Cc1ccc(F)c(Br)c1 | inactive | inactive | inactive | inactive | inactive | inactive | inactive | inactive | inactive | inactive | inactive | inactive | inactive | inactive | – | – | inactive |
| CCN(O)CC | inactive | 11.9 µM (active) | inactive | inactive | inactive | inactive | inactive | inactive | inactive | inactive | – | – | – | – | inactive | inactive | – |
| O=C(O)C(=O)Cc1c[nH]c2ccccc12 | inactive | inactive | inactive | inactive | inactive | inactive | inactive | inactive | inactive | inactive | inactive | inactive | inactive | inactive | inactive | inactive | inactive |
